# Several values for one entry are separate records, joined by “and”; a condition that tells them apart may be missing. Identical values can stand only once. Inconclusive results are not listed. A call without a number means that no potency is given here. Activity calls are given as the source filed them. Calls come from the whole dose curve; as a rule, active = well fitted curve in the direction sought with a large enough effect; inconclusive = small, poorly fitted or top-dose-only effect, or another doubt; inactive = no such curve, though single readings can be large; an effect the other way counts as inactive or inconclusive.
# How the values were obtained:
# [1] = qHTS of pediatric cancer cell lines to identify multiple opportunities for drug repurposing: Primary screen for NB-EBc1 cells (AID 1347095); note: potency is the fitted concentration of half-maximal effect
# Procedure, shortened: (§1)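 Following a 5-hour attachment period, cells at 500-1,000/well received compounds and were cultured for 48 hours. CellTiter-Glo was added and luminescence read to estimate viable, metabolically active cells.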
# [2] = qHTS of pediatric cancer cell lines to identify multiple opportunities for drug repurposing: Primary screen for U-2 OS cells (AID 1347096); note: nearly all actives have a fitted effect of over 50% in size; note: potency is the fitted concentration of half-maximal effect
# Procedure, shortened: (§2)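 Cells (500-1,000/well) in growth media were settled 5 h at 37 degrees C, then given compounds for 48 h. Viability was read as CellTiter-Glo luminescence. Primary runs used MIPE at 11 points (0.78 nM-46 µM) and NPC at 8 points (0.59 nM-46 µM); follow-ups used 11 points.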
# [3] = qHTS of pediatric cancer cell lines to identify multiple opportunities for drug repurposing: Primary screen for Saos-2 cells (AID 1347097); note: nearly all actives have a fitted effect of over 40% in size; note: potency is the fitted concentration of half-maximal effect
# Procedure, shortened: as §1
# [4] = qHTS of pediatric cancer cell lines to identify multiple opportunities for drug repurposing: Primary screen for SK-N-SH cells (AID 1347098); note: nearly all actives have a fitted effect of over 65% in size; note: potency is the fitted concentration of half-maximal effect
# Procedure, shortened: (§3)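 Cells (500-1,000/well) rested 5 h, then received compounds for 48 h; metabolically active cells were measured by CellTiter-Glo luminescence. Final concentrations spanned up to 46 µM (MIPE, 11-point) or 0.59 nM-46 µM (NPC, 8-point) in primary screens, 11-point in follow-ups.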
# [5] = qHTS of pediatric cancer cell lines to identify multiple opportunities for drug repurposing: Primary screen for LAN-5 cells (AID 1347100); note: potency is the fitted concentration of half-maximal effect
# Procedure, shortened: as §2
# [6] = qHTS of pediatric cancer cell lines to identify multiple opportunities for drug repurposing: Primary screen for Rh18 cells (AID 1347102); note: nearly all actives have a fitted effect of over 65% in size; note: potency is the fitted concentration of half-maximal effect
# Procedure, shortened: as §2
# [7] = qHTS of pediatric cancer cell lines to identify multiple opportunities for drug repurposing: Primary screen for OHS-50 cells (AID 1347103); note: nearly all actives have a fitted effect of over 40% in size; note: potency is the fitted concentration of half-maximal effect
# Procedure, shortened: as §3
# [8] = qHTS of pediatric cancer cell lines to identify multiple opportunities for drug repurposing: Primary screen for RD cells (AID 1347104); note: nearly all actives have a fitted effect of over 55% in size; note: potency is the fitted concentration of half-maximal effect
# Procedure, shortened: as §1
# [9] = qHTS of pediatric cancer cell lines to identify multiple opportunities for drug repurposing: Primary screen for MG 63 (6-TG R) cells (AID 1347105); note: nearly all actives have a fitted effect of over 50% in size; note: potency is the fitted concentration of half-maximal effect
# Procedure, shortened: as §1
# [10] = qHTS of pediatric cancer cell lines to identify multiple opportunities for drug repurposing: Primary screen for Rh30 cells (AID 1347107); note: series mostly up to about 46 µM; nearly all actives have a fitted effect of over 75% in size
# Procedure, shortened: as §2
# [11] = qHTS of pediatric cancer cell lines to identify multiple opportunities for drug repurposing: Primary screen for Rh41 cells (AID 1347108); note: nearly all actives have a fitted effect of over 70% in size; note: potency is the fitted concentration of half-maximal effect
# Procedure, shortened: as §1
# [12] = qHTS of pediatric cancer cell lines to identify multiple opportunities for drug repurposing: Primary screen for NB1643 cells (AID 1347099); note: nearly all actives have a fitted effect of over 50% in size; note: potency is the fitted concentration of half-maximal effect
# Procedure, shortened: as §1
# [13] = qHTS of pediatric cancer cell lines to identify multiple opportunities for drug repurposing: Confirmatory screen for NB1643 cells (AID 1347109); note: nearly all actives have a fitted effect of over 45% in size; note: potency is the fitted concentration of half-maximal effect
# Procedure, shortened: as §2
# [14] = qHTS of pediatric cancer cell lines to identify multiple opportunities for drug repurposing: Confirmatory screen for A673 cells (AID 1347110);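 note: cells exposed to compound for 48 h before the viability read; nearly all actives have a fitted effect of over 65% in size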; note: potency is the fitted concentration of half-maximal effect
# Procedure, shortened: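 A673 cells at 500-1,000 cells/well were dosed 5 h after plating, in dilution series up to 46 uM final; primary runs used 8 or 11 points and confirmatory runs used 11 points. Viability was read by CellTiter-Glo luminescence after 48 h, against DMSO and 2.3 uM bortezomib controls.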
# [15] = qHTS of pediatric cancer cell lines to identify multiple opportunities for drug repurposing: Confirmatory screen for LAN-5 cells (AID 1347113); note: nearly all actives have a fitted effect of over 65% in size; note: potency is the fitted concentration of half-maximal effect
# Procedure, shortened: as §2
# [16] = qHTS of pediatric cancer cell lines to identify multiple opportunities for drug repurposing: Confirmatory screen for NB-EBc1 cells (AID 1347115);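 note: cells exposed to compound for 48 h before the viability read; nearly all actives have a fitted effect of over 45% in size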; note: potency is the fitted concentration of half-maximal effect
# Procedure, shortened: as §2
# [17] = qHTS of pediatric cancer cell lines to identify multiple opportunities for drug repurposing: Confirmatory screen for SJ-GBM2 cells (AID 1347116); note: nearly all actives have a fitted effect of over 60% in size; note: potency is the fitted concentration of half-maximal effect
# Procedure, shortened: (§4)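 Viability measured as metabolically active cells via CellTiter-Glo luminescence following 48 hours of compound exposure, 11-point dilutions in confirmatory testing. 500-1,000 cells/well plated 5 hours before dosing; controls were DMSO and 2.3 µM bortezomib.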
# [18] = qHTS of pediatric cancer cell lines to identify multiple opportunities for drug repurposing: Primary screen for BT-12 cells (AID 1347101); note: nearly all actives have a fitted effect of over 25% in size; note: potency is the fitted concentration of half-maximal effect
# Procedure, shortened: as §3
# [19] = qHTS of pediatric cancer cell lines to identify multiple opportunities for drug repurposing: Primary screen for control Hh wild type fibroblast cells (AID 1347106);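 note: series mostly up to about 46 µM; a drop in luminescence marks cytotoxicity and a rise apparent proliferation; nearly all actives have a fitted effect of over 55% in size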
# Procedure, shortened: as §2
# [20] = qHTS of pediatric cancer cell lines to identify multiple opportunities for drug repurposing: Confirmatory screen for DAOY cells (AID 1347114)
# Procedure, shortened: as §4
Compound,Potency [1],Potency [2],Potency [3],Potency [4],Potency [5],Potency [6],Potency [7],Potency [8],Potency [9],Potency [10],Potency [11],Potency [12],Potency [13],Potency [14],Potency [15],Potency [16],Potency [17],Potency [18],Potency [19],Potency [20]
COc1ccccc1N1CCN(CCN(C(=O)C2CCCCC2)c2ccccn2)CC1,6.62 µM (active),inactive,inactive,inactive,inactive,inactive,inactive,inactive,inactive,inactive,inactive,,,,,,,,,
CN(C)c1ccc(O)c2c1C[C@H]1C[C@H]3[C@H](N(C)C)C(=O)C(C(N)=O)=C(O)[C@@]3(O)C(=O)C1=C2O,inactive,inactive,inactive,inactive,,inactive,inactive,inactive,inactive,inactive,inactive,inactive,inactive,inactive,inactive,inactive,inactive,,,
O=C(c1ccccc1)c1ccc2n1CCC2C(=O)O (stereo not given),inactive,inactive,inactive,,inactive,inactive,inactive,inactive,inactive,inactive,inactive,inactive,,,,,,inactive,inactive,
COc1cc(Nc2c(C#N)cnc3cc(OCCCN4CCN(C)CC4)c(OC)cc23)c(Cl)cc1Cl,inactive,21.1 µM (active),8.33 µM (active),6.12 µM (active),,,19.5 µM (active) and 2.17 µM (active),15 µM (active) and 14.8 µM (active),,,,,,,,,,27.6 µM (active),inactive,
CC(S)C(=O)NCC(=O)O (stereo not given),inactive,inactive,inactive,inactive,inactive,inactive,inactive,inactive,inactive,inactive,inactive,,inactive,,inactive,inactive,,,inactive,
NC(=O)Cc1cccc(C(=O)c2ccccc2)c1N,inactive,inactive,inactive,inactive,inactive,inactive,inactive,inactive,inactive,inactive,inactive,inactive,,,,,,,inactive,
Cc1c(OCC(F)(F)F)ccnc1CS(=O)c1nc2ccccc2[nH]1 (stereo not given),inactive,inactive,inactive,inactive,inactive,inactive,,inactive,inactive,inactive,inactive,inactive,,,,,,inactive,inactive,
CCN(CC)CCOc1ccc(Nc2ncc3cc(-c4c(Cl)cccc4Cl)c(=O)n(C)c3n2)cc1,1.48 µM (active),1.18 µM (active),0.296 µM (active),0.242 µM (active),1.05 µM (active),0.372 µM (active),122 nM (active),743 nM (active),187 nM (active),,1.87 µM (active),3.72 µM (active),9.27 µM (active),0.185 µM (active),,18.5 µM (active),2.33 µM (active),19.3 µM (active),,1.65 µM (active)
CC(C)Oc1ccc2c(=O)c(-c3ccccc3)coc2c1,inactive,inactive,inactive,inactive,inactive,inactive,,inactive,inactive,inactive,inactive,inactive,,,,,,,inactive,
CC(C)[N+]1(C)[C@@H]2CC[C@H]1CC(OC(=O)C(CO)c1ccccc1)C2 (stereo not given in full),inactive,inactive,inactive,inactive,inactive,,,29600 nM (active),inactive,,,11.8 µM (active),,,,,,,inactive,
O=P(O)(O)C(O)(Cn1ccnc1)P(=O)(O)O,inactive,inactive,inactive,inactive,inactive,inactive,inactive,inactive,inactive,inactive,inactive,inactive,,,,,,,,
O=C(NCCO[N+](=O)[O-])c1cccnc1,inactive,inactive,inactive,inactive,inactive,inactive,inactive,inactive,inactive,inactive,inactive,,,,,,,inactive,inactive,
Cc1nc(-c2ccc(OCC(C)C)c(C#N)c2)sc1C(=O)O,inactive,inactive,inactive,inactive,inactive,inactive,inactive,inactive,inactive,inactive,inactive,inactive,,,,,,inactive,,
Cc1cc(C2CCCCC2)n(O)c(=O)c1,7.43 µM (active),inactive,21.1 µM (active),1.09 µM (active),7.43 µM (active),,3.09 µM (active) and 4.32 µM (active),7.5 µM (active) and 18.7 µM (active),13.3 µM (active) and 23.5 µM (active),,,11.9 µM (active) and 20.9 µM (active),14.7 µM (active),11.7 µM (active),5.85 µM (active),16.5 µM (active),inactive,6.92 µM (active) and 17.2 µM (active),,

# From PubChem BioAssay (NCATS)
